Bioassay records from PubChem BioAssay.
SW480 rerep: inducers of DNA re-replication in SW480 colon cancer cells; SW480 DNA re-replication, Hoechst DNA content imaging, 48 h; Potency, µM (highest dose often 46.1 µM), inactives show at the highest dose re-replication activation, actives largely listed as activators; 340,000 compounds, 1.8% hits; AID 624297; further: % of control where 0% means no effect; nearly all actives have a fitted effect of over 55% in size
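Image-based DNA-content assay: after two days of treatment, nuclei were labelled with the DNA dye Hoechst and imaged, and hits were compounds raising the count of nuclei showing high fluorescence intensity.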
PINK1 expr mod: changes PINK1 expression. Potency, µM (series often up to 76.6 µM), without a hit: at the top dose activation (PINK1 increase), actives largely listed as activators. 410,000 compounds, 0.2% hits. PINK1 immunofluorescence, high-content cytometry, 24 h. AID 624263; active means well fitted activation curve with a large enough effect; inconclusive means small, poorly fitted or top-dose-only effect; cell line not stated here; further: % of control where 0% means no effect; nearly all actives have a fitted effect of over 65% in size
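PINK1 protein, normally rapidly degraded, was detected by immunofluorescence after 24 hour compound treatment of a stable cell line. Titration data (5 concentrations) came from laser-scanning cytometry, with CCCP-treated wells as controls.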
KB-3-1 cytotox: kills parental KB-3-1 adenocarcinoma cells; KB-3-1 viability, CellTiter-Glo ATP luminescence, 72 h; Potency, µM (top dose mostly 46.1 µM), usual class: cytotoxic; 400,000 compounds, 1.4% hits; AID 1347075; further: on the % scale 0 is the no-effect control and ±100 the full control effect; nearly all actives have a fitted effect of over 60% in size
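Parental KB-3-1 viability, qHTS format: 72 h compound exposure, 37 °C; CellTiter-Glo; media-only wells and DMSO plates as controls; concentration-effect fits on corrected data.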
KB-V1 MDR tox: kills drug-selected multidrug resistant KB-V1 cells. KB-V1 MDR cells viability, CellTiter-Glo, 72 h. AID 1347076. 400,000 compounds, 3.4% hits. Potency, µM (titrated, usually from 46.1 µM), actives largely listed as cytotoxic; further: on the % scale 0 is the no-effect control and ±100 the full control effect; nearly all actives have a fitted effect of over 60% in size
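Cytotoxicity toward P-gp-expressing KB-V1 cells was determined as loss of CellTiter-Glo luminescence after 72 h at 37 degrees C. Compounds were tested in quantitative HTS format across a concentration range, with curves fitted to normalized data.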
ALOX12 inh: inhibitors of human 12S-lipoxygenase ALOX12 | P18054 | purified 12hLO, xylenol orange hydroperoxide absorbance | Potency, µM (series often up to 108 µM), for inactives: top-dose activity change, negative = inhibition, actives largely listed as inhibitors | 580,000 compounds, 1.1% hits | AID 1671190; further: on the % scale 0 is the no-effect control and ±100 the full control effect
Target sequence (P18054 whole entry, looked up): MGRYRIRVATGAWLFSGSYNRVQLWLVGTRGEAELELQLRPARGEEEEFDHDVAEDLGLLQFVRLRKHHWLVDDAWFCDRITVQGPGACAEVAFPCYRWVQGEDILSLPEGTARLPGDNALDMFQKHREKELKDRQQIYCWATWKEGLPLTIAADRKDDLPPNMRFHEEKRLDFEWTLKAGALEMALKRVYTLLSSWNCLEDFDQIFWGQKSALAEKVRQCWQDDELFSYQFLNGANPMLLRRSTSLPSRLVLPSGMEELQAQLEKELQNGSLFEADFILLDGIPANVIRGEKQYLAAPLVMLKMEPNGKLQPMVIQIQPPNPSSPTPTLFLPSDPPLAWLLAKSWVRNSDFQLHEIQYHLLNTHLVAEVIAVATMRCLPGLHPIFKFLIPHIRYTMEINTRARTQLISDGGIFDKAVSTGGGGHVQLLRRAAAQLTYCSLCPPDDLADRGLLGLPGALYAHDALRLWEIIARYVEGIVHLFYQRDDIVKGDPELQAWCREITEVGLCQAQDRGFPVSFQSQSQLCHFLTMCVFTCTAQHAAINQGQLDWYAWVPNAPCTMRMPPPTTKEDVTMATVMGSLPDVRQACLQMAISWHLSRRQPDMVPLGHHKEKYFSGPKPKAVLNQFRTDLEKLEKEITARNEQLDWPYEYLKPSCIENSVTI
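Purified human 12hLO (150 nM final) in 25 mM Hepes, 0.01% Triton X-100, pH 7.0 was preincubated 15 min at room temperature with compound. Then 40 uM arachidonic acid was added, 30 min. Hydroperoxide was read by Fe-XO absorbance ratio 573/405 nm.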
MCF10A rerep: inducers of DNA re-replication in MCF 10A breast cells; MCF 10A DNA re-replication, Hoechst nuclear intensity, 48 h; Potency, µM (series often up to 46.1 µM), without a hit: at the highest dose activity, positive = re-replication, usual class: activators; 350,000 compounds, 2.9% hits; AID 624296; further: % of control where 0% means no effect; nearly all actives have a fitted effect of over 50% in size
* = called active by the depositor; i = inactive; ? = inconclusive; · = not tested or not shown; [ ] = remark or other dose. Compounds with a hit are over-represented: about 5.8% of the library has one in this group of screens. Unless noted, the call rests on the fitted dose curve; in most records, active means well fitted curve in the direction sought with a large enough effect; inconclusive means small, poorly fitted or top-dose-only effect, or another doubt; inactive means no such curve, though single readings can be large; an effect the other way counts as inactive or inconclusive. Potency means the concentration at half of the fitted maximal effect.

SMILES | SW480 rerep | PINK1 expr mod | KB-3-1 cytotox | KB-V1 MDR tox | ALOX12 inh | MCF10A rerep
CC(=O)NC1=C(C#N)C(c2ccccc2)c2c(ccc3ccccc23)O1 (stereo unspecified) | ? | 0% | 18µM* | 6.5µM* | -22% | 1.8µM*
O=C(Nc1nc(-c2ccccc2)nc2ccccc12)c1ccc(F)cc1 | ? | 6% | i | i | -4% | 18µM*
COc1ccc(-c2cc(NC(=O)CC3Sc4ccccc4NC3=O)ccc2OC)cc1 (stereo unspecified) | · | · | · | · | -19% | ·
CCOc1cc(C=C(C(=O)OC)C(=O)OC)ccc1OCc1ccc([N+](=O)[O-])cc1 | 15µM* | -2% | 18µM* | ? | 0% | 0.65µM*
Cc1nc2c(c(=O)[nH]1)C(c1ccc(OCc3cccc(Cl)c3)cc1)CC(=O)N2 (stereo unspecified) | · | · | · | · | 33% | ·
O=C(Cc1ccc(F)cc1)NCCNC(=O)c1cc(=O)[nH]c2ccccc12 | · | · | · | · | -20% | ·
CCOC(=O)c1ccc(Nc2ncnc3ccccc23)cc1 | 0% | 3% | i | i | -21% | 5%
Cc1ccc(-n2ncc3c(NCCc4ccccc4)ncnc32)cc1 | · | 3% | i | i | 28µM* | ·
CC1CCN(C(=O)CSc2ccc(-c3ccc(F)cc3)nn2)CC1 | -2% | 1% | ? | 16µM* | 1% | 20%
O=C(Nc1ccccc1)c1ccc(-c2ccc([N+](=O)[O-])cc2)o1 | 1% | 9% | ? | i | ? | 23µM*
COc1cc(C(=O)Nc2ccc3c(c2)ncn3C)cc(OC)c1OC | ? | 9% | ? | ? | -1% | 3.7µM*
CCOc1ccc(Br)cc1C1=NN(C(C)=O)C(c2ccc([N+](=O)[O-])s2)O1 (stereo unspecified) | 8.2µM* | -2% | ? | i | -8% | ?
CO[C@H]1C(=O)N(C(C)C)[C@H]1C1CCN(C(=O)c2c[nH]c3ccccc23)CC1 | · | · | · | · | 38% | ·
CCCN1C(=O)c2cc(C(=O)NCc3ccccc3OC)nn2CC1(C)C(=O)NC1CCCC1 (stereo unspecified) | · | · | · | · | 2% | ·
COc1cc([C@H]2OC[C@H]3[C@@H]2CO[C@H]3c2ccc(O)c(OC)c2)ccc1O | 0% | -1% | i | i | -1% | -1%
Cc1ccc(Cl)cc1N1CCN(Cc2nc3c([nH]2)c(=O)n(C)c(=O)n3C)CC1 | · | · | · | · | -6% | ·
COC(=O)c1sc(N)c(C(=O)OC)c1COC(=O)c1c(C)noc1C | 2.9µM* | 11%[38.3 µM] | 5.2µM* | 5.2µM* | 0% | 9.2µM*
CC(=O)c1sc(N/N=C\c2ccccc2O)nc1C | ? | 1% | ? | i | -5% | 16µM*
COc1cc(C=C(C#N)C(=O)c2ccccc2)cc(OC)c1OC | · | -1% | i | i | -14% | ·
CCCc1ccc(-c2c(C)sc(N)c2C#N)cc1 | 1% | 4% | ? | i | ? | -1%
COc1ccc2oc(=O)c(C(=O)NCc3ccccc3)cc2c1 | 3% | 4% | i | i | -1% | -14%
COC(=O)N/N=C/c1ccc(-c2ccccc2Cl)o1 | -7% | 1% | ? | 6.5µM* | ? | 1%
COc1ccc(C(=O)Nc2nc3ccccc3[nH]2)cc1OC | -3% | 4%[38.3 µM] | i | i | ? | -18%
COC(=O)CC1C(=O)NCCN1S(=O)(=O)c1cc(Cl)ccc1Cl (stereo unspecified) | · | · | · | · | -11% | ·
COc1cc(C)cc2oc(=O)c(CC(=O)Nc3ccc4c(c3)OCO4)c(C)c12 | · | · | · | · | -28% | ·
SMILES | SW480 rerep | PINK1 expr mod | KB-3-1 cytotox | KB-V1 MDR tox | ALOX12 inh | MCF10A rerep
c1coc(-c2cc3nc(NCc4ccc5c(c4)OCO5)ccn3n2)c1 | · | 2% | i | i | 32µM* | ·
Cc1ccc(Cc2c(C)[nH]c(=S)[nH]c2=O)cc1 | 0%[9.22 µM] | 2% | i | i | 0% | 0%
COc1ccccc1-c1ccc(/C=C2/C=C(C)OC2=O)o1 | ? | 3% | i | i | ? | 21µM*
CC(=O)N1CC2(CCCCN2Cc2cccc(C(N)=O)c2)Cc2ccccc21 (stereo unspecified) | · | · | · | · | 3%[6.33 µM] | ·
O=C(COc1ccccc1)Nc1ccc(S(=O)(=O)N2CCCCCC2)cc1 | 3% | -4% | i | 16µM* | ? | 13%
COc1ccccc1N=C1NC(=O)/C(=C/c2ccc(N(C)C)cc2)S1 | 4.1µM* | 3% | 10µM* | 7.3µM* | 29% | 9.2µM*
Cc1cc2cc(C(c3nnnn3CC3CCCO3)N3CCCc4ccccc43)c(=O)[nH]c2cc1C (stereo unspecified) | ? | 1%[38.3 µM] | ? | 21µM* | -26% | ?
O=C(O)/C=C/C(=O)Nc1ccc(N2CCOCC2)cc1 | · | · | · | · | 32µM* | ·
CCCCC(=O)NC(c1ccco1)c1cc(Cl)c2cccnc2c1O (stereo unspecified) | ? | 5% | ? | ? | ? | 26%
CCn1c(C(=O)NCCCN2CCc3ccccc3C2)cc2sccc21 | ? | -3%[38.3 µM] | i | 9.2µM* | -16% | 6%
O=C(Nc1ccc(Cl)cn1)c1cc2c(s1)-c1ccccc1OC2 | ? | 6% | i | i | -15% | ?
Cc1ccc2nc(-c3ccc(SCC(=O)Nc4nc(C)cs4)nc3)[nH]c2c1 | 8% | ? | ? | i | -12% | ?
CC(=O)N1CCN(C(=O)c2cccc(S(=O)(=O)N3CCN(c4ccccc4)CC3)c2)CC1 | -3% | 1% | i | i | 1% | 3%
CN(CC(=O)Nc1cccc(F)c1)C(=O)c1cc(-c2ccccc2)nc2ccccc12 | 21% | 10% | i | ? | -30% | ?
Cc1sc2nc3ccc(N4CCCCC4)nn3c(=O)c2c1C | -3% | ? | i | 9.2µM* | ? | 12%
Cc1ccc(S(=O)(=O)N(Cc2cc3ccccc3[nH]c2=O)c2cccc(C)c2)cc1 | 4.1µM* | 7% | i | ? | 1% | ?
O=C(NC1CCCCC1)C1CN(C(=O)c2ccc(C(F)(F)F)cc2)CC12CCOCC2 (stereo unspecified) | · | · | · | · | 9% | ·
